The record followed here is PubChem BioAssay (EPA / NIEHS).

Structures are written as SMILES. Where “and” joins values, the source holds several entries; their conditions need not be identical. Equal values may be shown once. Calls of active or inactive are those of the source. Rule for the calls: active = hit-call score of the fitted dose curve at least 0.9, where 1 is the maximum; inactive = score below 0.9.

Chain of Cellular tumor antigen p53 (Homo sapiens) (P04637 whole entry, looked up): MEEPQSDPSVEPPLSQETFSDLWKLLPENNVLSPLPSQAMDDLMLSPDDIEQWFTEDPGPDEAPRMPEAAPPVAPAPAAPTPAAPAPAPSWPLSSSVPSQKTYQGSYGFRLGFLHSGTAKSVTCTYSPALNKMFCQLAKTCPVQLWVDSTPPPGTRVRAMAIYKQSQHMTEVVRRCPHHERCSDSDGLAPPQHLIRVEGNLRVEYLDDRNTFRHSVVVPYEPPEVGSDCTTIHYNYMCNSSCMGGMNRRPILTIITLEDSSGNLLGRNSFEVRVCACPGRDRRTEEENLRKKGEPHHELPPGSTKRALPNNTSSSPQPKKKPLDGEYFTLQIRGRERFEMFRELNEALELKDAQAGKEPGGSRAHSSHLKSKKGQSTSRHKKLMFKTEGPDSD

The assay deals with Cellular tumor antigen p53 (Homo sapiens) (UniProt P04637). Description: ATG_p53_CIS: Attagene CIS-FACTORIAL HepG2 Assay for human p53 Transcription Factor (AID 2282994). To be noted: HepG2 p53 cis-element reporter, Attagene mRNA; actives raise or lower the signal. On the procedure:
ATG_CIS is a cell-based, multiplexed-readout assay that uses HepG2, a human liver cell line, with measurements taken at 24 hours after chemical dosing in a 24-well plate.ATG_p53_CIS is one of 52 assay component(s) measured or calculated from the ATG_CIS assay. It is designed to make measurements of mRNA induction, a form of inducible reporter, as detected with fluorescence intensity signals by Reverse transcription polymerase chain reaction (RT-PCR) and Capillary electrophoresis technology.Data from the assay component ATG_p53_CIS was analyzed into 1 assay endpoint. This assay endpoint, ATG_p53_CIS, was analyzed with bidirectional fitting relative to DMSO as the negative control and baseline of activity. Using a type of inducible reporter, measures of mRNA for gain or loss-of-signal activity can be used to understand the reporter gene at the transcription factor-level as they relate to the gene TP53. Furthermore, this assay endpoint can be referred to as a primary readout, because this assay has produced multiple assay endpoints where this one serves a reporter gene function. To generalize the intended target to other relatable targets, this assay endpoint is annotated to the dna binding intended target family, where the subfamily is tumor suppressor.
Human liver HepG2 cells are transiently transfected with multiple reporter transcription units (MRTUs) in 6-well plates using FuGene 6 reagent (Roche; 3 ml FuGene/1 mg DNA). The MRTU constructs are regulated by a cis-regulating element (promoter). […] A major difference between the CIS and TRANS system is that in CIS activities of endogenous TFs are measured, whereas the TRANS assay evaluates changes in activities of exogenous, chimeric NR-Gal4 proteins. […] At the end of 24 hour incubation, total RNA was isolated using TriZol reagent (Invitrogen). The isolated RNA is then reverse-transcribed using oligo(dT) primer and Mo-MLV reverse transcriptase (Invitrogen) with DNAse I (Ambion) treatment for 30 min. The one-tenth of the produced cDNA was amplified by PCR using Taq DNA polymerase (Invitrogen) and two reporter sequence-specific primers. The PCR products were fluorescently labeled by primer extension with 6-arboxyfluorescein (6-FAM) 5'-labeled reporter sequence-specific primer (2 min at 95 C, 20 s at 68 C and 10 min at 72 C) and these products were digested with 5U of HpaI (New England Biolabs) for 2h at 37 C. The fragments were purified using Qiaquick PCR columns (Qiagen), analyzed on an ABI 3130xL genetic analyzer (Applied Biosystems) with peak positions identified by using a set of X-rhodamine (ROX)-labeled MapMarker1000 molecular weight standards (BioVentures). The raw capillary electrophoresis data was processed using Attagraph software (Attagene).
Take `Cc1ccc(S(=O)(=O)NCl)cc1`: the compound was called inactive.
Same read-out and setting: in the case of `O=C(O)C(F)(F)C(F)(F)C(F)(F)C(F)(F)C(F)(F)C(F)(F)C(F)(F)C(F)(F)C(F)(F)C(F)F` it was “inactive”.
For orientation: AC50 means the midpoint of the concentration-response curve, whichever way the signal moves. With `N=C(N)C(F)(F)C(F)(F)C(F)(F)C(F)(F)C(F)(F)C(F)(F)C(F)(F)F`, the AC50 is 88.9 µM (active).
With `CCCCCCCCCCCCCCCC[N+](C)(C)Cc1ccccc1`, the outcome was inactive.
The same measure, in the same setting: in the case of `O=C(O)C(F)(OC(F)(F)C(F)(OC(F)(F)C(F)(F)C(F)(F)F)C(F)(F)F)C(F)(F)F` (stereo not given) it was “inactive”.
Still for that read-out and setting: in the case of `C=C(C)C(=O)OCCC(F)(F)C(F)(F)C(F)(F)C(F)(F)C(F)(C(F)(F)F)C(F)(F)F` it was “inactive”; in that of `C=C(C)C(=O)OCC(F)(F)C(F)(F)C(F)(F)C(F)(F)C(F)(F)C(F)(F)C(F)(F)F`, “inactive”; in that of `O=C(O)C(F)(OC(F)(F)C(F)(OC(F)(F)C(F)(OC(F)(F)C(F)(F)C(F)(F)F)C(F)(F)F)C(F)(F)F)C(F)(F)F` (stereo not given), “inactive”.
Turning to `O=C(Cl)C(F)(F)C(F)(F)C(F)(F)C(F)(F)C(F)(F)C(F)(F)C(F)(F)C(F)(F)F`, the AC50 is 54.3 µM (active).
Still for that read-out and setting: in the case of `O=C(O)C(F)(F)C(F)(F)C(F)(F)C(F)(F)C(F)(F)C(F)(F)C(F)(F)C(F)(F)Cl` it was 57.7 µM (active) and 69.5 µM (active).
For `O=C(O)C(F)(F)C(F)(F)C(F)F`, the result was inactive.
The same measure, in the same setting: in the case of `OC[C@@H](O)[C@@H](O)[C@H](O)[C@@H](O)CO` it was “inactive”.
As to `FC1CC(F)(F)C(F)(F)C1(F)F` (stereo not given), the compound was classed as inactive.
In the case of `O=S(=O)(O)c1ccc2ccccc2c1`, the outcome was inactive.
Take `Nc1ccc(Oc2cccc(Oc3ccc(N)cc3)c2)cc1`: the AC50 is 26.7 µM (active).
Regarding `COC(=O)C1CCC(C(=O)OC)CC1` (stereo not given), the compound was called inactive.
Still for that read-out and setting: for `FC(F)(F)C(F)(F)C(F)(F)C(F)(F)CCI` the value was “inactive”.
The same measure, in the same setting: for `O=S(=O)(OCCOC(F)(F)F)C(F)(F)F` the value was “inactive”; for `OCCCC(F)(F)C(F)(F)C(F)(F)F`, “inactive”; for `FC(F)(I)C(F)(F)C(F)(F)C(F)(F)I`, “inactive”.
Same read-out and setting: for `CCCCOc1ccc(N)cc1` the value was “inactive”; for `CC/C=C\CCOC(C)=O`, “inactive”.
As for `CC(C)c1ccccc1N`, the result was inactive.
On to `O=C(OCCOCCOCCOC(=O)c1ccccc1)c1ccccc1`, for which the compound was classed as inactive.
On to `O=C(O)C(F)(F)C(F)(F)C(F)(F)C(F)(F)C(F)(F)C(F)(F)C(F)(F)C(F)(F)C(F)(F)C(F)(F)C(F)(F)C(F)(F)C(F)(F)F`, for which the outcome was inactive.
For `CC(CCl)OP(=O)(OC(C)CCl)OC(C)CCl` (stereo not given), the outcome was inactive.
As to `CC(Cc1ccc(O)c(O)c1)C(C)Cc1ccc(O)c(O)c1` (stereo not given), the result was inactive.
Still for that read-out and setting: in the case of `FC(F)(F)C(F)(F)C(F)(F)C(F)(F)C(F)(F)C(F)(F)C(F)(F)C(F)(F)F` it was “inactive”; in that of `FC(F)(F)C(F)(F)C(F)(F)C(F)(F)C(F)(F)C(F)(F)CC1CO1` (stereo not given), “inactive”; in that of `CS(C)(=O)=O`, “inactive”.
Take `CCCCNc1ccccc1`: the call was inactive.
In the case of `O=C(O)C(F)(F)C(F)(F)C(F)(F)C(F)(F)C(F)(F)C(F)(F)C(F)(F)C(F)(F)C(F)(F)C(F)(F)C(F)(F)C(F)(F)F`, the AC50 is 143 µM (active).
In the case of `FC(F)(F)C(F)(F)C(F)(F)CI`, the call was inactive.
Still for that read-out and setting: for `C#C[C@]1(O)CC[C@H]2[C@@H]3CCc4cc(OC)ccc4[C@H]3CC[C@@]21C` the value was “inactive”.
In the case of `FC(F)(F)C(F)(F)C(F)(F)N(C(F)(F)C(F)(F)C(F)(F)F)C(F)(F)C(F)(F)C(F)(F)F`, the call was inactive.
Still for that read-out and setting: for `O=C(O)C(F)(F)C(F)(F)C(F)(F)C(F)(F)F` the value was “inactive”.
`OCC(F)(F)C(F)(F)C(F)(F)C(F)(F)C(F)(F)C(F)(F)F`: the AC50 was 257 µM (active).
For the compound `CCCCCCCCC(F)(F)C(F)(F)C(F)(F)C(F)(F)C(F)(F)C(F)(F)F`, the call was inactive.
On to `O=S(=O)(O)C(F)(F)C(F)(F)C(F)(F)C(F)(F)C(F)(F)C(F)(F)C(F)(F)F`, for which the call was inactive.
Same read-out and setting: in the case of `CCc1ccc(C(c2ccc(CC)cc2)C(Cl)Cl)cc1` it was “inactive”.
